Source: ChEMBL document CHEMBL3988442, “University of Dundee, Small-Polar-MMV Screening Library” (2021)

What was measured:
[1] = molecular target: T1, Aspartate--tRNA(Asp/Asn) ligase (Mycobacterium tuberculosis (strain ATCC 25618 / H37Rv)) (UniProt P9WFW3); assay: Assay for Asp RNA synthetase-1 from Mycobacterium tuberculosis; type: functional; set-up: scale not given: direction of the effect not stated beside the values; conditions: 30 µM; further: in the data most compounds retested in dose-response had high values
T1 sequence (whole entry): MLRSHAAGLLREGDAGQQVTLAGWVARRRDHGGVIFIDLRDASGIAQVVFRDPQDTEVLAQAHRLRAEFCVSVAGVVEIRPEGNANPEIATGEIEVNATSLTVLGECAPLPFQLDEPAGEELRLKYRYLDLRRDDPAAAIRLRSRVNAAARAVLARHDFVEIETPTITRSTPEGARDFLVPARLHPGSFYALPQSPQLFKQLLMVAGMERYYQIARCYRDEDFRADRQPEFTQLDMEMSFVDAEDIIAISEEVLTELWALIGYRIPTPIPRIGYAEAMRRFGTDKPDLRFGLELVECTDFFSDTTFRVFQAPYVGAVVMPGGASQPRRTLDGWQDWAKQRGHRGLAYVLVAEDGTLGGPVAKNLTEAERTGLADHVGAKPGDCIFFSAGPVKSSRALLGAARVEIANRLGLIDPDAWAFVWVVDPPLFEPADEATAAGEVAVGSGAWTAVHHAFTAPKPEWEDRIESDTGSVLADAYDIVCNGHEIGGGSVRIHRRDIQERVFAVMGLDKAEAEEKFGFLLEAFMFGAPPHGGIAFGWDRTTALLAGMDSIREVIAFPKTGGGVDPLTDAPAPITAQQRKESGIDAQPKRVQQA

[2] = molecular target: Shiga toxin 2 (Escherichia coli O157:H7) (UniProt P09385+P09386); assay: E. coli 0.157:H7 Shiga Toxin SOP - stx2 screening assay; type: functional; set-up: scale not given: direction of the effect not stated beside the values; conditions: 30 µM

| Compound | Percent Effect [1] | Percent Effect [2] |
| --- | --- | --- |
| CC(=O)c1cc(CC(=O)NCc2ccc(F)cc2)cs1 | 1.48% | -11.3% |
| CS(=O)(=O)N1CCOCC2(CN(Cc3ccco3)CCO2)C1 (stereo not drawn) | -7.59% | -18.6% |
| Cn1cc(C(=O)CC2CCCN2C(=O)c2cncc3ccccc23)cn1 (stereo not drawn) | -4.82% | -3.94% |
| Cc1ccc(NC2CCN(C(=O)Cc3ccc(C#N)cc3)CC2)nn1 | 4.2% | -11.6% |
| COc1ccc(CCN2CCCC(CN(C)Cc3ccc(C)o3)C2)cc1 (stereo not drawn) | -1.25% | -11.5% |
| CCOCC(O)CN1CCN(C(=O)C2CC2)CC1 (stereo not drawn) | 1.82% | 21.4% |
| NC(=O)NCC1CCCCN1C(=O)c1cccc(C(F)(F)F)c1 (stereo not drawn) | 2.58% | 11.1% |
| CN(C)CC(=O)N1CCC2(CC1)COC(COc1ccccn1)C2 (stereo not drawn) | 2.27% | -20.6% |
| Cc1ncsc1C(=O)NCCn1nc(C2CCNC2)c2cccnc21 (stereo not drawn) | -3.63% | -7% |
| O=C(NCc1cnc2n1CCN(c1ncc(F)cn1)CC2)C1CCC1 | -2.16% | 3.59% |
| Cc1noc(C)c1C(=O)N1C[C@H]2CCC[C@@]2(COc2ccccn2)C1 | 4.65% | 2.11% |
| CCS(=O)(=O)CCN1CCC(N(C)Cc2noc(C(C)C)n2)C1 (stereo not drawn) | 0% | -10.7% |
| Cc1nc(N2CCCCC2)ncc1-c1cc(O)[nH]n1 | -0.348% | -1.17% |
| CN(Cc1cnn(C)c1)C(=O)NC1CCC(O)CC1 (stereo not drawn) | -5.01% | 12% |
